# Measured values from PubChem BioAssay AID1159580 (chemical genetic matrix, 2015).
# The whole screen tested about 5,500 compounds, of which about 2,000 (36%) were called active. About 18% were inconclusive and are not listed. The list shows a part of the results. Values without a mark were called inactive. Rule as the data show it: active = normalized growth mostly below about 0.91 (no sharp cut-off); inconclusive = no clear call, values can overlap the other calls; inactive = mostly above about 0.92.
# Assay: chemical genetic growth profiling, strain panel (AID 1159580);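 also: tested at 20 µM; growth read once vehicle control cultures reached saturation at 30 °C; 1 = growth at the plate median or of vehicle wells; lower values mean less growth of the strain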
# Conditions: growth OD
smiles,measurement,setting,value
O=c1cc(-c2cc(O)c(O)c(O)c2)oc2cc(O)cc(O)c12,normalized growth,"S. cerevisiae deletion strains, locus YJR075W, strain HOC1, stronger effect = lower value",1.02
same,normalized growth,"S. cerevisiae deletion strains, locus YKL009W, strain mrt4, stronger effect = lower value",0.99
same,normalized growth,"S. cerevisiae deletion strains, locus YKL068W, stronger effect = lower value",0.962
same,normalized growth,"S. cerevisiae deletion strains, locus YKL085W, strain MDH1 (second series), stronger effect = lower value",0.996
same,normalized growth,"S. cerevisiae deletion strains, locus YKL085W, strain MDH1, stronger effect = lower value",0.996
same,normalized growth,"S. cerevisiae deletion strains, locus YKL160W, strain elf1, stronger effect = lower value",0.934
same,normalized growth,"S. cerevisiae deletion strains, locus YKL190W, strain CNB1, stronger effect = lower value",0.992
same,normalized growth,"S. cerevisiae deletion strains, locus YKR001C, strain vps1, stronger effect = lower value",0.986
same,normalized growth,"S. cerevisiae deletion strains, locus YKR026C, strain gcn3, stronger effect = lower value",1.01
same,normalized growth,"S. cerevisiae deletion strains, locus YKR091W, strain srl3, stronger effect = lower value",1.01
same,normalized growth,"S. cerevisiae deletion strains, locus YLL001W, strain dnm1, stronger effect = lower value",0.961
same,normalized growth,"S. cerevisiae deletion strains, locus YLL026W, stronger effect = lower value",1.01
same,normalized growth,"S. cerevisiae deletion strains, locus YLL041C, strain sdh2, stronger effect = lower value",1
same,normalized growth,"S. cerevisiae deletion strains, locus YLR027C, strain aat2, stronger effect = lower value",0.974
same,normalized growth,"S. cerevisiae deletion strains, locus YLR039C, strain RIC1, stronger effect = lower value",0.966
same,normalized growth,"S. cerevisiae deletion strains, locus YLR058C, strain SHM2, stronger effect = lower value",0.999
same,normalized growth,"S. cerevisiae deletion strains, locus YLR102C, strain apc9, stronger effect = lower value",0.995
same,normalized growth,"S. cerevisiae deletion strains, locus YLR113W, strain HOG1, stronger effect = lower value",0.998
same,normalized growth,"S. cerevisiae deletion strains, locus YLR221C, strain rsa3, stronger effect = lower value",0.928
same,normalized growth,"S. cerevisiae deletion strains, locus YLR258W, strain gsy2, stronger effect = lower value",0.967
same,normalized growth,"S. cerevisiae deletion strains, locus YLR262C, strain YPT6 (second series), stronger effect = lower value",0.905
same,normalized growth,"S. cerevisiae deletion strains, locus YLR262C, strain YPT6, stronger effect = lower value",1.05
same,normalized growth,"S. cerevisiae deletion strains, locus YLR268W, strain sec22, stronger effect = lower value",0.976
same,normalized growth,"S. cerevisiae deletion strains, locus YLR320W, strain mms22, stronger effect = lower value",0.897
same,normalized growth,"S. cerevisiae deletion strains, locus YLR330W, strain CHS5, stronger effect = lower value",0.994
same,normalized growth,"S. cerevisiae deletion strains, locus YLR342W, strain FKS1 (second series), stronger effect = lower value",0.986
same,normalized growth,"S. cerevisiae deletion strains, locus YLR342W, strain FKS1, stronger effect = lower value",0.964
same,normalized growth,"S. cerevisiae deletion strains, locus YLR357W, strain rsc2, stronger effect = lower value",0.856
same,normalized growth,"S. cerevisiae deletion strains, locus YLR370C, strain arc18, stronger effect = lower value",0.924
same,normalized growth,"S. cerevisiae deletion strains, locus YLR371W, strain rom2, stronger effect = lower value",0.985
same,normalized growth,"S. cerevisiae deletion strains, locus YLR384C, strain iki3, stronger effect = lower value",0.993
same,normalized growth,"S. cerevisiae deletion strains, locus YLR418C, strain cdc73, stronger effect = lower value",1.02
same,normalized growth,"S. cerevisiae deletion strains, locus YML016C, strain PPZ1, stronger effect = lower value",0.994
same,normalized growth,"S. cerevisiae deletion strains, locus YML032C, strain rad52, stronger effect = lower value",0.999
same,normalized growth,"S. cerevisiae deletion strains, locus YML120C, strain ndi1, stronger effect = lower value",0.948
same,normalized growth,"S. cerevisiae deletion strains, locus YML124C, strain tub3, stronger effect = lower value",0.998
same,normalized growth,"S. cerevisiae deletion strains, locus YMR058W, strain fet3, stronger effect = lower value",0.941
same,normalized growth,"S. cerevisiae deletion strains, locus YMR078C, strain ctf18, stronger effect = lower value",0.998
same,normalized growth,"S. cerevisiae deletion strains, locus YMR125W, strain sto1, stronger effect = lower value",1.03
same,normalized growth,"S. cerevisiae deletion strains, locus YMR129W, stronger effect = lower value",1.01
same,normalized growth,"S. cerevisiae deletion strains, locus YMR205C, strain PFK2, stronger effect = lower value",0.961
same,normalized growth,"S. cerevisiae deletion strains, locus YMR223W, strain ubp8, stronger effect = lower value",0.964
same,normalized growth,"S. cerevisiae deletion strains, locus YMR231W, strain pep5, stronger effect = lower value",1
same,normalized growth,"S. cerevisiae deletion strains, locus YMR263W, strain SAP30, stronger effect = lower value",0.999
same,normalized growth,"S. cerevisiae deletion strains, locus YMR307W, strain GAS1, stronger effect = lower value",1.09
same,normalized growth,"S. cerevisiae deletion strains, locus YNL067W, strain RPL9B, stronger effect = lower value",1.01
same,normalized growth,"S. cerevisiae deletion strains, locus YNL071W, strain lat1, stronger effect = lower value",0.979
same,normalized growth,"S. cerevisiae deletion strains, locus YNL128W, strain TEP1, stronger effect = lower value",0.953
same,normalized growth,"S. cerevisiae deletion strains, locus YNL183C, strain NPR1, stronger effect = lower value",0.966
same,normalized growth,"S. cerevisiae deletion strains, locus YNL209W, strain ssb2, stronger effect = lower value",0.875 (active)
same,normalized growth,"S. cerevisiae deletion strains, locus YNL233W, strain BNI4, stronger effect = lower value",1.01
same,normalized growth,"S. cerevisiae deletion strains, locus YNL248C, strain rpa49, stronger effect = lower value",1.02
same,normalized growth,"S. cerevisiae deletion strains, locus YNL250W, strain rad50, stronger effect = lower value",0.966
same,normalized growth,"S. cerevisiae deletion strains, locus YNL271C, strain bni1, stronger effect = lower value",0.978
same,normalized growth,"S. cerevisiae deletion strains, locus YNL298W, strain CLA4, stronger effect = lower value",0.985
same,normalized growth,"S. cerevisiae deletion strains, locus YNL307C, strain MCK1, stronger effect = lower value",1.01
same,normalized growth,"S. cerevisiae deletion strains, locus YNL322C, strain KRE1 (second series), stronger effect = lower value",0.991
same,normalized growth,"S. cerevisiae deletion strains, locus YNR049C, strain mso1, stronger effect = lower value",1.01
same,normalized growth,"S. cerevisiae deletion strains, locus YNR052C, strain pop2, stronger effect = lower value",0.999
same,normalized growth,"S. cerevisiae deletion strains, locus YOL006C, strain TOP1, stronger effect = lower value",1.08
same,normalized growth,"S. cerevisiae deletion strains, locus YOL012C, strain htz1",0.547
same,normalized growth,"S. cerevisiae deletion strains, locus YOL147C, strain pex11, stronger effect = lower value",1.01
same,normalized growth,"S. cerevisiae deletion strains, locus YOR001W, strain rrp6, stronger effect = lower value",0.987
same,normalized growth,"S. cerevisiae deletion strains, locus YOR061W, strain CKA2, stronger effect = lower value",0.997
same,normalized growth,"S. cerevisiae deletion strains, locus YOR069W, strain VPS5, stronger effect = lower value",1
same,normalized growth,"S. cerevisiae deletion strains, locus YOR070C, strain gyp1, stronger effect = lower value",0.962
same,normalized growth,"S. cerevisiae deletion strains, locus YOR080W, strain dia2, stronger effect = lower value",0.993
same,normalized growth,"S. cerevisiae deletion strains, locus YOR083W, strain WHI5, stronger effect = lower value",0.916
same,normalized growth,"S. cerevisiae deletion strains, locus YOR106W, strain vam3, stronger effect = lower value",0.926
same,normalized growth,"S. cerevisiae deletion strains, locus YOR136W, strain idh2, stronger effect = lower value",0.995
same,normalized growth,"S. cerevisiae deletion strains, locus YOR144C, strain elg1, stronger effect = lower value",1.01
same,normalized growth,"S. cerevisiae deletion strains, locus YOR184W, strain ser1, stronger effect = lower value",1.01
same,normalized growth,"S. cerevisiae deletion strains, locus YOR231W, strain MKK1, stronger effect = lower value",1.04
same,normalized growth,"S. cerevisiae deletion strains, locus YOR265W, strain rbl2, stronger effect = lower value",0.99
same,normalized growth,"S. cerevisiae deletion strains, locus YOR270C, strain vph1, stronger effect = lower value",0.888
same,normalized growth,"S. cerevisiae deletion strains, locus YOR290C, strain snf2, stronger effect = lower value",0.942
same,normalized growth,"S. cerevisiae deletion strains, locus YOR316C, strain cot1, stronger effect = lower value",0.987
same,normalized growth,"S. cerevisiae deletion strains, locus YPL051W, strain arl3, stronger effect = lower value",0.931
same,normalized growth,"S. cerevisiae deletion strains, locus YPL055C, strain LGE1, stronger effect = lower value",1.03
same,normalized growth,"S. cerevisiae deletion strains, locus YPL078C, strain atp4, stronger effect = lower value",0.98
same,normalized growth,"S. cerevisiae deletion strains, locus YPL106C, strain sse1, stronger effect = lower value",0.929
same,normalized growth,"S. cerevisiae deletion strains, locus YPL240C, strain hsp82, stronger effect = lower value",1.01
same,normalized growth,"S. cerevisiae deletion strains, locus YPL256C, strain CLN2, stronger effect = lower value",1.06
same,normalized growth,"S. cerevisiae deletion strains, locus YPR119W, strain clb2, stronger effect = lower value",1.01
same,normalized growth,"S. cerevisiae deletion strains, locus YPR141C, strain kar3, stronger effect = lower value",0.971
same,normalized growth,"S. cerevisiae deletion strains, locus YPR163C, strain tif3, stronger effect = lower value",0.988
same,normalized growth,"S. cerevisiae deletion strains, locus YPR167C, strain met16, stronger effect = lower value",1.01
same,normalized growth,"S. cerevisiae deletion strains, strain wtn01, stronger effect = lower value",1
same,normalized growth,"S. cerevisiae strains, strain wild type, stronger effect = lower value",0.996
